In the library only some 18% were active in any assay of this set; here they are far more common.
LDHA block – qHTS assay for inhibitors of human lactate dehydrogenase | L-lactate dehydrogenase A chain (Homo sapiens), P00338 | purified LDHA, NADH/diaphorase-resazurin fluorescence; active compounds read low | activity change, % (values are at about 110 or 230 µM) | actives 0.15% (n = 480,000) | AID 1347041, 2019; in the data active means activity change below about -30%; inconclusive means mostly about -25% to -30%;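 further: plate controls were DMSO wells for no effect and wells without enzyme for full effect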
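Human LDH5 at 2 nM final in Tris HCl pH 7.4 with 0.06 mM NADH and 0.2 mM pyruvate, reacted 5 minutes at room temperature. Remaining NADH coupled via diaphorase/resazurin; resorufin fluorescence read at 0 and 20 minutes, normalized to enzyme-free and DMSO wells.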
VP16 counter – VP16 counterscreen qHTS for inhibitors of ROR gamma transcriptional activity | Drosophila S2 Gal4-VP16 UAS-luciferase, luminescence, 20 h | Potency, µM (titrated, usually from 53.6 µM), for the others: at the top dose activity, negative = inhibition, actives largely listed as inhibitors | actives 3.5% (n = 310,000) | AID 2546, 2010;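 further: Gal4-VP16 expression switched on by copper sulfate through the metallothionein promoter; potency means the concentration at half of the fitted maximal effect; nearly all actives have a fitted effect of over 50% in size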
RORgamma inh – qHTS for inhibitors of ROR gamma transcriptional activity; Nuclear receptor ROR-gamma (Mus musculus), P51450; Potency, µM (top dose mostly 53.6 µM), for inactives: at the highest dose activity change, negative = inhibition, usual class: inhibitors; actives 5.4% (n = 310,000); Drosophila S2 Gal4-RORgamma UAS-luciferase reporter, 20 h; further: potency means the concentration at half of the fitted maximal effect; nearly all actives have a fitted effect of over 60% in size
Target sequence (P51450 whole entry, looked up, the tested form may be a part): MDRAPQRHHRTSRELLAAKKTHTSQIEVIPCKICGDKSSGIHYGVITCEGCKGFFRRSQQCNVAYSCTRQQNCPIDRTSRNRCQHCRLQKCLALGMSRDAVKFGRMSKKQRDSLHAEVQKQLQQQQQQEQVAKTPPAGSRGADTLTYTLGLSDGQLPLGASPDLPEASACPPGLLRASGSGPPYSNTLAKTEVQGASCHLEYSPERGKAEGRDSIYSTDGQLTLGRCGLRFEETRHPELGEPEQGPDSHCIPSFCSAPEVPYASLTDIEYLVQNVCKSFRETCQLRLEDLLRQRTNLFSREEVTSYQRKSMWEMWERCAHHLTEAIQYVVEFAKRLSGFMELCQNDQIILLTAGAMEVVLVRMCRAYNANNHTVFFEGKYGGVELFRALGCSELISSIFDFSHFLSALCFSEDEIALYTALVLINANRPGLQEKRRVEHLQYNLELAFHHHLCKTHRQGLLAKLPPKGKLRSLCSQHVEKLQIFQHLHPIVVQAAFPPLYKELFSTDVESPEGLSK
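Compounds are pin-transferred onto Drosophila Schneider cells expressing a copper-inducible Gal4–ROR gamma transactivation domain fusion. After 1 hr, copper sulfate is added to 700 uM final; luciferase is read 20 hr later.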
DT40 TDP1 CPT – qHTS for Inhibitors of human tyrosyl-DNA phosphodiesterase 1 (TDP1): qHTS in cells in presence of CPT; chicken DT40 Tdp1-/-;hTDP1 cells + 20 nM CPT, ATP luminescence, 48 h; Potency, µM (series often up to 46.2 µM), for inactives: top-dose activity change, negative = growth inhibition, most hits filed as inhibitors; actives 12% (n = 420,000); AID 686979, 2013; further: potency means the concentration at half of the fitted maximal effect; nearly all actives have a fitted effect of over 55% in size
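Chicken DT40 Tdp1-/- cells stably complemented with human TDP1 were seeded at 400 cells/well in medium containing 20 nM camptothecin, exposed to pin-transferred compounds, and grown at 37 °C for at least 48 hr. Viability was read as ATP luminescence.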
DT40 TDP1 no CPT – qHTS for Inhibitors of human tyrosyl-DNA phosphodiesterase 1 (TDP1): qHTS in cells in absence of CPT; DT40 Tdp1-/- hTDP1 cells, no CPT, ATP luminescence, 48 h; Potency, µM (doses to about 46.2 µM), inactives show at the highest dose activity change, negative = growth inhibition, most hits filed as inhibitors; actives 15% (n = 420,000); AID 686978, 2013; further: potency means the concentration at half of the fitted maximal effect; nearly all actives have a fitted effect of over 55% in size
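DT40 Tdp1-/-;hTDP1 cells, no CPT (DMSO vehicle only), 400 cells/well; compounds pin-transferred; ≥48 hr, 37 °C; CellTiter-Glo 30 min RT dark, luminescence read.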
IL1B secr inh – qHTS for Inhibitors of Inflammasome Signaling: IL-1-beta AlphaLISA Primary Screen. activity change, % at 57.5 µM. THP-1 LPS/ATP IL-1B secretion, AlphaLISA, 16 h; active compounds read low. actives 4.7% (n = 360,000). AID 743279, 2014; in the data active means activity change below about -50%; inconclusive means mostly about -30% to -49%
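THP-1 cells pretreated 1 hr with compounds (up to 57.5 uM final), then stimulated with LPS (250 ng/mL final) plus ATP (1.25 mM final); secreted IL-1B measured by AlphaLISA after 16 hr, decreased signal indicating inhibition.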
Numbers without * were called inactive; ? = inconclusive; . = no result given; [ ] = remark or other dose. Unless noted, the call rests on the fitted dose curve; in most records, active means well fitted curve in the direction sought with a large enough effect; inconclusive means small, poorly fitted or top-dose-only effect, or another doubt; inactive means no such curve, though single readings can be large; an effect the other way counts as inactive or inconclusive. Unless noted, on the % scale 0 is the no-effect control and ±100 the full control effect.

SMILES	LDHA block	VP16 counter	RORgamma inh	DT40 TDP1 CPT	DT40 TDP1 no CPT	IL1B secr inh
CC(C)OCC(O)Cn1c(N2CCCCCC2)nc2c1c(=O)[nH]c(=O)n2C (stereo unspecified)	-10	.	.	.	.	.
CN(C)Cc1nc2ccccc2c(=O)n1Cc1nc(-c2cccc([N+](=O)[O-])c2)cs1	-4	6%	-10%	18µM*	6.5µM*	-19
COc1ccccc1P(=O)(Cc1ccccc1[N+](=O)[O-])c1ccccc1 (stereo unspecified)	-5	1%	11%	?	15µM*	-10
COc1ccccc1N(Cc1ccccc1)S(=O)(=O)c1cccc(C(=O)Nc2cc(C)ccn2)c1	-3	10µM*	6.3µM*	?	26µM*	?
CN1CCN(CCNC(=O)c2sc3ncccc3c2-n2cccc2)CC1	11	.	.	.	.	.
O=C(O)c1ccc(N=c2oc3cc(O)ccc3cc2C(=O)NCc2ccccc2)cc1	-7	-14%	-20%	2%	-17%	-6
COC(=O)c1ccc(NC2=CC(=O)CC(C)(C)C2)cc1	12	-1%	17%	23µM*	23µM*	?
COc1cccc(NC(=O)N(C)C[C@@H]2Oc3cc(Br)ccc3S(=O)(=O)N([C@@H](C)CO)C[C@H]2C)c1	-1	.	.	1%	-9%	8
COc1ccc(-c2csc3nc(C)nc(N4CCC(C)CC4)c23)cc1OC	-2	11%[10 µM]	7.1µM*	21µM*	18µM*	9
COCCN(Cc1ccc(C(C)C)cc1)Cc1cc(=O)n2c3c(sc2n1)CCCC3	6	.	.	.	.	.
CCOc1ccc(CCNC(=O)CCSCc2cccc(Cl)c2)cc1OCC	-1	.	.	?	21µM*	.
O=C(CSc1ncnc2cc(-c3ccc(F)cc3)sc12)NC1CCCC1	-4	.	.	.	.	.
N#Cc1nc(-c2cccc3ccccc23)oc1NCCN1CCCCC1	-1	-6%	5%	18µM*	16µM*	?
Cc1ccc(-c2nc(-c3ccccc3)no2)c(Cl)c1	-3	7.1µM*	10µM*	?	-14%	16
CCOc1ccc(NC(=O)N2CCN(c3ccc(Cl)c(Cl)c3)CC2)cc1	0	.	.	?	1.3µM*	.
Cc1onc(-c2ccccc2Cl)c1C(=O)Nc1ccccc1C(=O)NC(C)C	-8	-5%	7%	3.3µM*	2.3µM*	?
Cc1ccc(S(=O)(=O)N2[C@H](CC(=O)c3ccccc3)OC[C@@H]2C)cc1	-5	.	.	?	?	28
Cc1cc(C)c(S(=O)(=O)NCCc2csc3nc(-c4ccc(F)cc4)nn23)c(C)c1	-5	.	.	.	.	.
Cc1ccc(-c2nc3ccccc3s2)cc1S(=O)(=O)N1CCCC1	0	3%	44%	13µM*	?	-6
Cc1cnc(NC(=O)Cc2ccc(OCc3c(C)noc3C)cc2)s1	8	.	.	.	.	.
Cc1nnc2ccc(N3CCN(c4cccc(C(F)(F)F)c4)CC3)nn12	-5	-13%	-28%	26µM*	16µM*	45
Cc1ccc(/C=N/NC(=O)c2ccccc2C)cc1	1	.	.	.	.	.
Cc1cccc(-c2nnc(SCC(=O)Nc3nncs3)n2C)c1	-20	.	.	.	.	.
Cc1cnc2ccccc2c1C	.	.	.	2%	-19%	.
Cc1cc(C)c2oc(C(=O)N3CCOC34CCN(C)CC4)cc(=O)c2c1	6	.	.	.	.	.
SMILES	LDHA block	VP16 counter	RORgamma inh	DT40 TDP1 CPT	DT40 TDP1 no CPT	IL1B secr inh
Cc1c(-c2ccccc2)nn2c1NC(=O)CC2C(=O)Nc1ccccc1Cl (stereo unspecified)	1	.	.	.	.	.
COC(=O)[C@]1(CC(C)C)N[C@H](c2ccc(-c3ccc(F)cc3)cc2)[C@@H]2C(=O)N(C)C(=O)[C@@H]21	1	.	.	18µM*	?	-23
CN=C1S/C(=C/c2ccc(C)s2)C(=O)N1C	1	.	.	.	.	.
COc1ccc(-c2onc(C)c2C)cc1S(=O)(=O)N1CCC(C)CC1	-5	.	.	?	?	.
CC(=O)SC1CC(=O)N(c2ccc(C(C)(C)C)cc2)C1=O (stereo unspecified)	-8	?	7.1µM*	3.3µM*	8.2µM*	-4
Cc1cccc(OCC(=O)N2CCN(c3nnc(-c4ccccc4)c4ccccc34)CC2)c1	0	-18%	38%	?	18µM*	-22
COc1ccc(-c2nc(C(=O)N3CCCCC3C)nn2-c2ccccc2Cl)cc1 (stereo unspecified)	3	.	.	.	.	.
CN(C(=O)c1cn(C)c2ccccc12)C1CCS(=O)(=O)C1 (stereo unspecified)	4	.	.	.	.	.
Cc1ccc(C2C3=C(CC(C)(C)CC3=O)Nc3c2c(=O)n(C)c(=O)n3C)cc1 (stereo unspecified)	-3	.	.	.	.	.
CC(=N\Nc1ccc(Cl)cc1)/C(=N/O)C(=O)Nc1ccccc1	-2	-5%	?	-9%	-20%	-16
COC(=O)CN1C(=O)S/C(=C/c2ccc(N3CCCCC3)o2)C1=O	51	5µM*	?	?	?	-19
CN(C)c1ccc(CN(C(=O)c2ccc(Cl)c([N+](=O)[O-])c2)C2CCS(=O)(=O)C2)cc1 (stereo unspecified)	1	-1%	38%	?	?	-75*
Cc1ccc(Nc2ncnc3c2nc2n3CCCC2)cc1F	-10	.	.	?	?	.
NNc1ncnc2sc3c(c12)CCC3	-6	4µM*	3.2µM*	8.2µM*	18µM*	76
CCOc1ccc(NC(=O)COc2ccc(C)c(C)c2)c2cccnc12	37	.	.	.	.	.
Cc1ccc(C(=O)Nc2cccc(C(O)c3ccccc3)c2)cc1 (stereo unspecified)	5	.	.	-26%	?	-51*
Cn1c(=O)c2c(-c3ccccc3Br)n(C(C)(C)C)cc2n(C)c1=O	-1	.	.	16µM*	12µM*	.
COc1ccc(CCNC(=O)c2cccc([N+](=O)[O-])c2)cc1OC	0	.	.	?	?	.
CN(C(=O)COC(=O)c1c2c(nc3ccccc13)CCCC2)c1c(N)n(Cc2ccccc2)c(=O)[nH]c1=O	-6	.	.	-5%	-16%	-54*

From PubChem
